# According to PubChem BioAssay (NCATS):
# Results filed as inconclusive are left out. Entries that show only a call come without a potency. Active and inactive are the calls of the source. Unless noted, the call rests on the fitted dose curve; in most records, active means well fitted curve in the direction sought with a large enough effect; inconclusive means small, poorly fitted or top-dose-only effect, or another doubt; inactive means no such curve, though single readings can be large; an effect the other way counts as inactive or inconclusive.
# Tests used:
# [1] = target: Mitogen-activated protein kinase 10 (Mus musculus) (UniProt Q61831); assay: JNK3 AlphaScreen Assay (AID 530; active means well fitted curve in either direction with a large enough effect, not every such curve was filed as active;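 further: kinase came from lysate of stimulated human HepG2 cells; signal reports phosphorylation of biotinylated GST-cJun 1-79 at Ser73 with 10 µM ATP; series mostly up to about 57 µM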)
# In short: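 Compound titrations were preincubated 15 minutes at room temperature with substrate, antibody and pre-activated JNK3-containing HepG2 lysate. Reactions were started with 10 uM ATP and stopped with EDTA-containing bead buffer for AlphaScreen detection.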
# [2] = target: Cytochrome P450 3A4 (Homo sapiens) (UniProt P08684); assay: qHTS Assay for Inhibitors and Substrates of Cytochrome P450 3A4 (AID 884); further: nearly all actives have a fitted effect of over 50% in size; further: potency means the concentration at half of the fitted maximal effect
# Chain of Cytochrome P450 3A4 (Homo sapiens) (P08684 whole entry, looked up): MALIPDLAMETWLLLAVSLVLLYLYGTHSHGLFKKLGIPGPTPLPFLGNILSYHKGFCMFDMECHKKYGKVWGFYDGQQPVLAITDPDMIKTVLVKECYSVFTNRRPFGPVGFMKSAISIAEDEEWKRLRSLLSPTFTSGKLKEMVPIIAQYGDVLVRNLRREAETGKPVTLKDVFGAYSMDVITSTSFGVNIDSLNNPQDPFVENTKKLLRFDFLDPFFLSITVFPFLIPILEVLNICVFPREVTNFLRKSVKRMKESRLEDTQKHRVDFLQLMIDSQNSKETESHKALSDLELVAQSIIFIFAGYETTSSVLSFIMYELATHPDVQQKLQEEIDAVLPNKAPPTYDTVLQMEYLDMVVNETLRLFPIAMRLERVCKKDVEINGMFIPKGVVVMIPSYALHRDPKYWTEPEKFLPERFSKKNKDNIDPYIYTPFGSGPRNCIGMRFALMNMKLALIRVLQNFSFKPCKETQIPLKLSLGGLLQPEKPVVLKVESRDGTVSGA
# In short: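 20 nM human CYP3A4 with 25 uM Luciferin-PPXE (at KM) in 200 mM KPO4, preincubated 10 min with compound; NADPH regeneration started a 60 min RT reaction. Luciferin detected by luminescence, normalized to 57 uM ketoconazole as full inhibition.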
# [3] = target: Cytochrome P450 3A4 (Homo sapiens) (UniProt P08684); assay: qHTS Assay for Activators of Cytochrome P450 3A4 (AID 885); further: nearly all actives have a fitted effect of over 65% in size
# In short: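 20nM CYP3A4 + 25uM Luciferin-PPXE (=KM), 200mM KPO4; cpd 10 min RT; NADPH regen, 60 min RT; stop w/ detection buffer, 20 min; luminescence. Normalized to 57 uM ketoconazole.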
# [4] = target: Calcium and integrin-binding protein 1 (Homo sapiens) (UniProt Q99828); assay: Primary qHTS for Identification of Calcium Integrin Binding Protein 1 (CIB1) Competitor (AID 1508620);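 further: GST tagged CIB1 binding a fluorescein labelled alphaIIb integrin peptide tracer; top concentration of the series differs between compounds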
# Chain of Calcium and integrin-binding protein 1 (Homo sapiens) (Q99828 whole entry, looked up): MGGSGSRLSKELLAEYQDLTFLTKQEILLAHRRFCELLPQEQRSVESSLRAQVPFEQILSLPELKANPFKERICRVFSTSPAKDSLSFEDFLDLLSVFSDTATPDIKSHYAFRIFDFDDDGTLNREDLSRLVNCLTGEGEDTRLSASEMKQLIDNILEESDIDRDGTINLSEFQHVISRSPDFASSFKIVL
# In short: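 CIB1-GST (1 uM final) and compound incubated 15 min at room temperature before adding FITC-alphaIIb peptide tracer (100 nM final). Competition for binding read by fluorescence polarization (ex 480, em 540) after another 15 min at room temperature.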
Structure (SMILES),outcome [1],Potency [2],Potency [3],Potency [4]
CCCn1c(-c2ccc(F)cc2)nc2c(NCCCCN3CCCC3)nc(C)nc21,inactive,15.8 µM (active),inactive,inactive
CCCn1c(C)nc2c(NCCCN(CC)CC)nc(C)nc21,inactive,inactive,,inactive
CCN(CC)CCn1c(-c2ccccc2)nc2c(NCCO)nc(C)nc21,inactive,inactive,,inactive
CCCn1c(-c2ccc(F)cc2)nc2c(N3CCCN(Cc4ccccc4)CC3)nc(C)nc21,inactive,3.16 µM (active),inactive,inactive
CCCCNc1nc(C)nc2c1nc(-c1ccccc1)n2CC(C)(C)CN(C)C,inactive,10 µM (active),inactive,inactive
CCCCNc1nc(C)nc2c1nc(-c1ccccc1)n2CCN1CCCCC1,inactive,3.16 µM (active),inactive,inactive
CCCCNc1nc(C)nc2c1nc(-c1ccccc1)n2CCN1CCCC1,inactive,12.6 µM (active),inactive,inactive
Cc1nc(N2CCOCC2)c2nc(-c3ccccc3)n(C(C)CN(C)C)c2n1 (configuration not stated),inactive,,inactive,inactive
Cc1nc(NCc2ccccc2)c2nc(-c3ccccc3)n(C3CCN(Cc4ccccc4)C3)c2n1 (configuration not stated),inactive,3.98 µM (active),inactive,inactive
CCCn1c(-c2ccc(F)cc2)nc2c(N3CCN(Cc4nc(OC)cc(OC)n4)CC3)nc(C)nc21,inactive,3.98 µM (active),inactive,inactive
Cc1nc(Nc2ccccc2)c2nc(-c3ccccc3)n(CCN3CCOCC3)c2n1,inactive,1.58 µM (active),inactive,inactive
Cc1nc(N2CCOCC2)c2nc(-c3ccccc3)n(CCN3CCCCC3)c2n1,inactive,2.51 µM (active),inactive,inactive
COCCNc1nc(C)nc2c1nc(-c1ccccc1)n2CCN1CCCCC1,inactive,10 µM (active),inactive,inactive
CCCCNc1nc(C)nc2c1nc(-c1ccccc1)n2CCCN1CCCCC1C (configuration not stated),inactive,6.31 µM (active),inactive,inactive
COCCN(CCOC)c1nc(C)nc2c1nc(-c1ccccc1)n2CCCN1CCCCC1C (configuration not stated),inactive,12.6 µM (active),inactive,inactive
Cc1nc(NCc2ccccc2)c2nc(-c3ccccc3)n(CCN3CCCCC3)c2n1,inactive,,inactive,inactive
CCCn1c(-c2ccc(F)cc2)nc2c(NCCN(C(C)C)C(C)C)nc(C)nc21,inactive,,inactive,inactive
CCN(CC)CCn1c(-c2ccccc2)nc2c(NC3CCCCC3)nc(C)nc21,inactive,,inactive,inactive
CCN(CC)CCCCn1c(-c2ccccc2)nc2c(N(CCOC)CCOC)nc(C)nc21,inactive,12.6 µM (active),inactive,inactive

Structure (SMILES),outcome [1],Potency [2],Potency [3],Potency [4]
CCN1CCCC1Cn1c(-c2ccccc2)nc2c(NCc3ccccc3)nc(C)nc21 (configuration not stated),inactive,5.01 µM (active),inactive,inactive
CCCn1c(-c2ccc(F)cc2)nc2c(N3CCN(CCn4ccnc4)CC3)nc(C)nc21,inactive,0.631 µM (active),inactive,inactive
CCCCNc1nc(C)nc2c1nc(-c1ccccc1)n2C1CCN(Cc2ccccc2)C1 (configuration not stated),inactive,7.94 µM (active),inactive,inactive
Cc1nc(NC2CCCCC2)c2nc(-c3ccccc3)n(CCN3CCCCC3)c2n1,inactive,7.94 µM (active),inactive,inactive
Cc1nc(NCc2ccccc2)c2nc(-c3ccccc3)n(CC(C)(C)CN(C)C)c2n1,inactive,3.98 µM (active),inactive,inactive
Cc1nc(N2CCOCC2)c2nc(-c3ccccc3)n(CCCN3CCOCC3)c2n1,inactive,15.8 µM (active),inactive,inactive
CCCn1c(-c2ccc(F)cc2)nc2c(N(C)CCN(C)C)nc(C)nc21,inactive,,inactive,inactive
CCCn1c(C)nc2c(N3CCCN(Cc4ccccc4)CC3)nc(C)nc21,inactive,7.94 µM (active),inactive,inactive
CCCn1c(-c2ccc(F)cc2)nc2c(NC(C)CCCN(CC)CC)nc(C)nc21 (configuration not stated),inactive,10 µM (active),inactive,inactive
CCCn1c(-c2ccc(F)cc2)nc2c(NCCN3CCOCC3)nc(C)nc21,inactive,7.94 µM (active),inactive,inactive
CCCn1c(-c2ccc(F)cc2)nc2c(NCC3CCN(C)CC3)nc(C)nc21,inactive,,inactive,inactive
CCCn1c(-c2ccc(F)cc2)nc2c(NC3CCN(Cc4ccccc4)C3)nc(C)nc21 (configuration not stated),inactive,15.8 µM (active),inactive,inactive
CCCn1c(-c2ccc(F)cc2)nc2c(N3CCN(C)CC3)nc(C)nc21,inactive,,inactive,inactive
Cc1nc(NCc2ccccc2)c2nc(-c3ccccc3)n(C(C)CN(C)C)c2n1 (configuration not stated),inactive,10 µM (active),inactive,inactive
CCN1CCCC1Cn1c(-c2ccccc2)nc2c(NC3CCCCC3)nc(C)nc21 (configuration not stated),inactive,12.6 µM (active),inactive,inactive
CCN(CC)CCCC(C)n1c(-c2ccccc2)nc2c(NCc3ccccc3)nc(C)nc21 (configuration not stated),inactive,5.01 µM (active),inactive,inactive
Cc1nc(NCc2ccccc2)c2nc(-c3ccccc3)n(CCCN3CCCCC3C)c2n1 (configuration not stated),inactive,5.01 µM (active),inactive,inactive
CCCn1c(C)nc2c(NC(C)CCCN(CC)CC)nc(C)nc21 (configuration not stated),inactive,,inactive,inactive
CCCn1c(-c2ccc(F)cc2)nc2c(NCC(C)(C)CN(C)C)nc(C)nc21,inactive,,inactive,inactive

Structure (SMILES),outcome [1],Potency [2],Potency [3],Potency [4]
CCCn1c(-c2ccc(F)cc2)nc2c(NCCCCN(CC)CC)nc(C)nc21,inactive,10 µM (active),inactive,inactive
Cc1nc(NC2CCCCC2)c2nc(-c3ccccc3)n(C(C)CN(C)C)c2n1 (configuration not stated),inactive,12.6 µM (active),inactive,inactive
CCN(CC)CCCC(C)n1c(-c2ccccc2)nc2c(NC3CCCCC3)nc(C)nc21 (configuration not stated),inactive,12.6 µM (active),inactive,inactive
CCCCNc1nc(C)nc2c1nc(-c1ccccc1)n2C(C)CCCN(CC)CC (configuration not stated),inactive,10 µM (active),inactive,inactive
CCCn1c(C)nc2c(NCc3ccccc3)nc(C)nc21,inactive,,inactive,inactive
CCCn1c(-c2ccc(F)cc2)nc2c(NCCN3CCSCC3)nc(C)nc21,inactive,,inactive,inactive
Cc1nc(N2CCOCC2)c2nc(-c3ccccc3)n(CCCN3CCCCC3C)c2n1 (configuration not stated),inactive,,inactive,inactive
CCN(CC)CCCCn1c(-c2ccccc2)nc2c(NC3CCCCC3)nc(C)nc21,inactive,,inactive,inactive
Cc1nc(N2CCOCC2)c2nc(-c3ccccc3)n(CCN3CCOCC3)c2n1,inactive,,inactive,inactive
CCCn1c(-c2ccc(F)cc2)nc2c(NCCCN3CCCCC3C)nc(C)nc21 (configuration not stated),inactive,,inactive,inactive
CCCn1c(C)nc2c(NCCN3CCOCC3)nc(C)nc21,inactive,,inactive,inactive
CCCn1c(-c2ccc(F)cc2)nc2c(NC(C)CN(C)C)nc(C)nc21 (configuration not stated),inactive,,inactive,inactive
CCCCNc1nc(C)nc2c1nc(-c1ccccc1)n2CCN(C)C,inactive,,inactive,inactive
Cc1nc(N2CCOCC2)c2nc(-c3ccccc3)n(CCN3CCCC3)c2n1,inactive,,inactive,inactive
COCCNc1nc(C)nc2c1nc(-c1ccccc1)n2CCCN1CCCCC1C (configuration not stated),inactive,,inactive,inactive
COCCNc1nc(C)nc2c1nc(-c1ccccc1)n2CCN1CCCC1,inactive,,inactive,inactive
CCN1CCCC1Cn1c(-c2ccccc2)nc2c(N3CCOCC3)nc(C)nc21 (configuration not stated),inactive,,inactive,inactive
CCN(CC)CCCCn1c(-c2ccccc2)nc2c(NCc3ccccc3)nc(C)nc21,inactive,,inactive,inactive
CCCn1c(C)nc2c(N(CCOC)CCOC)nc(C)nc21,inactive,,inactive,inactive
